Each structure is given as a SMILES string. Several values for one entry are separate records, joined by “and”; a condition that tells them apart may be missing. Equal entries are not always repeated. Some compounds were tested as several samples or in several runs, with calls that do not always agree. Activity calls are given as the source filed them. The calls were made as follows: active = hit-call score of the fitted dose curve at least 0.9, where 1 is the maximum; inactive = score below 0.9.

Assay [1] in a line: APR_HepG2_P-H2AX_72hr: Apredica 72-hour HepG2 Assay for H2AX Phosphorylation (AID 2282916).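 Also: phospho-histone H2A.x immunostain intensity per cell marking DNA damage.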 To be noted: imaging, actives raise or lower the signal. The method, boiled down:
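HepG2 human liver cells were exposed for 72 hr to compounds at 0.39–200 uM (10 concentrations, duplicate per plate) in 0.5% v/v DMSO. Fixed, permeabilized cells were immunolabeled for phospho-histone H2A.x with Hoechst 33342 and imaged by HCS fluorescence; bidirectional fit versus DMSO.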

The nature of assay [2]: APR_HepG2_MitoMembPot_72hr: Apredica 72-hour HepG2 Assay for Mitochondrial Membrane Potential (AID 2282917). As to conditions: imaging, actives raise or lower the signal. The method, boiled down: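 Membrane potential read by MitoTracker Red CMXRos (250 nM, 30 min, pre-fixation) fluorescence imaging of HepG2 after 72 hr exposure. Ten concentrations, 0.39–200 uM, duplicate wells, 0.5% DMSO; fitted in both directions against DMSO baseline.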

Assay [3] in a line: APR_HepG2_MitoticArrest_72hr: Apredica 72-hour HepG2 Assay for Mitotic Arrest (AID 2282918). To be noted: high-content imaging, actives raise or lower the signal. The method, boiled down: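 Read-out is phospho-histone H3 immunofluorescence with Hoechst nuclear segmentation, imaged at 20x. Human HepG2 liver cells received ten concentrations (0.39–200 uM, final DMSO 0.5% v/v) for 72 hr before fixation. Gain or loss of signal was fitted relative to DMSO.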

The nature of assay [4]: APR_HepG2_MicrotubuleCSK_72hr: Apredica 72-hour HepG2 Assay for Microtubule CSK Stabilty (AID 2282919). As to conditions: HepG2 microtubule cytoskeleton, high-content imaging, actives raise or lower the signal. The gist of the method:
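Read-out is tubulin fluorescence intensity from high-content imaging of HepG2 cells, with nuclei identified by Hoechst 33342. Treatment lasts 72 h at 0.39–200 uM, and curves are fitted bidirectionally against the DMSO negative control.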

The nature of assay [5]: APR_HepG2_P-H2AX_24hr: Apredica 24-hour HepG2 Assay for H2AX Phosphorylation (AID 2282920). To be noted: high-content imaging, actives raise or lower the signal. The gist of the method:
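HepG2, 24 hr, cpd 0.39–200 uM (10 conc, duplicate), DMSO 0.5% v/v final. Fix 3.7% formaldehyde, Triton X-100 permeabilize, anti-phospho-H2A.x 1:200 + Hoechst 2 ug/mL. Imaged, bidirectional fit vs DMSO.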

A short description of assay [6]: APR_HepG2_StressKinase_72hr: Apredica 72-hour HepG2 Assay for Stress Kinase (AID 2282921). To be noted: HepG2 stress kinase (phospho-c-Jun) imaging, actives raise or lower the signal. The gist of the method: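 Cells were exposed for 72 h to ten concentrations (0.39–200 uM, duplicate) at 0.5% v/v DMSO final, then fixed with 3.7% formaldehyde, permeabilized and immunostained for phospho-c-Jun (Cy3 secondary) with Hoechst nuclear counterstain.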

A short description of assay [7]: APR_HepG2_StressKinase_24hr: Apredica 24-hour HepG2 Assay for Stress Kinase (AID 2282922). To be noted: HepG2 stress kinase (phospho-c-Jun) imaging, actives raise or lower the signal. The method, boiled down:
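HepG2, 24 hr dosing, 0.39–200 uM in duplicate, 0.5% DMSO; formaldehyde fix (3.7%), 0.5% Triton X-100; anti-phospho-c-Jun + Cy3 secondary, Hoechst counterstain; ArrayScan imaging; bidirectional curve fit vs DMSO baseline.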

Assay [8] is described as follows: APR_HepG2_p53Act_72hr: Apredica 72-hour HepG2 Assay for p53 Activation (AID 2282923).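 Also: average cellular p53 protein immunofluorescence intensity in HepG2 cells.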 To be noted: high-content imaging, actives raise or lower the signal. The gist of the method: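 Cells were dosed for 72 hr with compounds at 0.39–200 uM in duplicate (final DMSO 0.5% v/v), then fixed in 3.7% formaldehyde, permeabilized with Triton X-100 and immunostained for p53 (Cy5) with Hoechst 33342 nuclear counterstain.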

The nature of assay [9]: APR_HepG2_NuclearSize_72hr: Apredica 72-hour HepG2 Assay for Nuclear Size (AID 2282925). As to conditions: high-content imaging, actives raise or lower the signal. The gist of the method: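 HepG2; cpd 0.39–200 uM, 10 conc, duplicate; 72 h; DMSO 0.5% v/v; fix 3.7% formaldehyde 30 min RT; Triton permeabilization; Hoechst 2 ug/mL; HCS imaging 20x; nuclear diameter; gain/loss fit vs DMSO.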

Assay [10] in a line: ATG_CRE_CIS: Attagene CIS-FACTORIAL HepG2 Assay for human cAMP Responsive Element (CRE) binding protein 3 (AID 2282926). As to conditions: HepG2 CRE cis-reporter, Attagene multiplexed mRNA; actives raise or lower the signal. The gist of the method:
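Human liver HepG2, transient MRTU transfection, 24 h compound exposure. Total RNA → oligo(dT) RT → PCR → 6-FAM primer extension → HpaI cut → CE. Activity called both directions vs DMSO.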

Assay [11] concerns the target CCAAT/enhancer-binding protein beta (Homo sapiens) (UniProt P17676). Nature of the assay: ATG_C_EBP_CIS: Attagene CIS-FACTORIAL HepG2 Assay for human CCAAT/Enhancer Binding Protein (C/EBP) beta (AID 2282927). To be noted: HepG2 Attagene cis-factorial transcription factor reporter; actives raise or lower the signal. The gist of the method: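 Changes in reporter mRNA, rather than exogenous chimeric receptor activity, reflect native C/EBP signalling in transfected HepG2 cells dosed for 24 h; transcripts are detected by RT-PCR and capillary electrophoresis.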

Assay [12] can be described thus: ATG_CMV_CIS: Attagene CIS-FACTORIAL HepG2 Assay for human CMV (Internal Marker) (AID 2282928).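 Also: endpoint acts as a background internal control marker rather than a target.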 To be noted: HepG2 CMV promoter reporter, transcription factor profiling; actives raise or lower the signal. The method, boiled down: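 HepG2 cells transiently transfected with multiple cis-regulated reporter units; 24 h compound exposure. Reporter mRNA quantified by RT-PCR, 6-FAM primer-extension labeling, HpaI digestion and capillary electrophoresis; bidirectional fitting against DMSO baseline.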

Assay [13] is described as follows: ATG_DR4_LXR_CIS: Attagene CIS-FACTORIAL HepG2 Assay for human Liver X Receptor (LXR), DR4 submotif (AID 2282929). As to conditions: HepG2 Attagene DR4 cis-reporter, mRNA transcription; actives raise or lower the signal. The method, boiled down: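 Endogenous factor activity at a DR4 cis-element is read as reporter mRNA in transiently transfected HepG2 cells. Exposure lasts 24 h; transcripts are amplified, fluorescently labelled and sized by capillary electrophoresis, with DMSO as baseline.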

For assay [14], the target named is Aryl hydrocarbon receptor (Homo sapiens) (UniProt P35869). The assay is described as follows: ATG_Ahr_CIS: Attagene CIS-FACTORIAL HepG2 Assay for human Aryl Hydrocarbon Receptor (Ahr) (AID 2282930). As to conditions: HepG2 AhR cis-factorial reporter transcription; actives raise or lower the signal. The gist of the method: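 HepG2, transient MRTU (cis) transfection, 24 h exposure. RNA → cDNA → PCR → 6-FAM primer extension → HpaI 2 h 37 C → CE. Fit: bidirectional, DMSO baseline.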
Aryl hydrocarbon receptor (Homo sapiens), sequence (P35869 whole entry, looked up): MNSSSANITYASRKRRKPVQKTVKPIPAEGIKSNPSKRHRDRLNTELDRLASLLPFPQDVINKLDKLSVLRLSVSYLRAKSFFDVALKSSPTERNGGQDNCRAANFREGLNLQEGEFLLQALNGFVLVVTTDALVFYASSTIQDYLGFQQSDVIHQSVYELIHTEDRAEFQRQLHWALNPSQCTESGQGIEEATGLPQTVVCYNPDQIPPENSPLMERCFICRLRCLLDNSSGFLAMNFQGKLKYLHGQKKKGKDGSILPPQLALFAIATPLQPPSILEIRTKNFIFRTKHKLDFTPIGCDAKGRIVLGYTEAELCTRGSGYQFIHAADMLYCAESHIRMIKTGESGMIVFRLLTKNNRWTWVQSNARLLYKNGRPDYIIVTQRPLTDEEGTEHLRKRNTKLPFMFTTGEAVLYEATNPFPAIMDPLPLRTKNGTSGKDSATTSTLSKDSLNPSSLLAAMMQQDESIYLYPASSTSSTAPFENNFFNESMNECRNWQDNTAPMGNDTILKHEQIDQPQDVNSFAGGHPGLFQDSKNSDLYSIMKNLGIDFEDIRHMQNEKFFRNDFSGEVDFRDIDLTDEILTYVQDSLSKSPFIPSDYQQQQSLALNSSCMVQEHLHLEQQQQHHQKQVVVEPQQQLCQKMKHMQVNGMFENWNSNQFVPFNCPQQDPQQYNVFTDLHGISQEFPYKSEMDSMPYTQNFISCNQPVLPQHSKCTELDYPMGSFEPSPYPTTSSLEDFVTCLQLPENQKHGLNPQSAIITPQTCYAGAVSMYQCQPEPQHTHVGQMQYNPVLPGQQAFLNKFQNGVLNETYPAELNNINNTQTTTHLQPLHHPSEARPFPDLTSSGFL

The nature of assay [15]: ATG_AP_1_CIS: Attagene CIS-FACTORIAL HepG2 Assay for human Activator Protein 1 (AP-1) (AID 2282931). To be noted: HepG2 Attagene cis-factorial AP-1 reporter mRNA; actives raise or lower the signal. The gist of the method: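 Fluorescence of labelled PCR fragments separated by capillary electrophoresis gives reporter mRNA levels. HepG2 with transfected cis-regulated reporter units, 24 h exposure; DMSO serves as baseline for bidirectional curve fits.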

Assay [16] can be described thus: ATG_AP_2_CIS: Attagene CIS-FACTORIAL HepG2 Assay for human Activator Protein 2 (AP-2) (AID 2282932). To be noted: HepG2 AP-2 cis-reporter, Attagene transcription factor profiling; actives raise or lower the signal. The method, boiled down: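 Step one: transient transfection of HepG2 with reporter transcription units. Step two: 24 h chemical exposure. Step three: RNA extraction, RT-PCR, labelled fragment analysis by capillary electrophoresis; DMSO serves as baseline.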

Assay [17] concerns the target Retinoic acid receptor alpha (Homo sapiens) (UniProt P10276). Nature of the assay: ATG_DR5_RAR_CIS: Attagene CIS-FACTORIAL HepG2 Assay for human Retinoic Acid Receptor Alpha (RARE), DR5 submotif (AID 2282934).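 As to AC50: reporter responds to endogenous RAR alpha beta and gamma in HepG2 not RARA alone.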 To be noted: HepG2 Attagene cis-factorial RARE DR5 reporter, mRNA; actives raise or lower the signal. The method, boiled down: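 HepG2, transient cis-reporter transfection, 24 h exposure. mRNA readout: RT-PCR, FAM label, HpaI cut, capillary electrophoresis. DMSO baseline, gain/loss fitting.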

Assay [18] in a line: APR_HepG2_MitoMass_72hr: Apredica 72-hour HepG2 Assay for Mitochondrial Mass (AID 2282924).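 Also: MitoTracker Red CMXRos stain intensity per cell imaged as mitochondrial mass.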 As to conditions: high-content imaging, actives raise or lower the signal. The method, boiled down: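 HepG2, 72 hr cmpd, 10 conc 0.39–200 uM in dup, DMSO 0.5% v/v. MitoTracker Red CMXRos 250 nM 30 min pre-fix; formaldehyde 3.7% fix 30 min RT. HCS imaging, gain/loss fit vs DMSO.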
Assay [19] in a line: APR_HepG2_CellLoss_72hr: Apredica 72-hour HepG2 Assay for Cell Loss (AID 2282915). To be noted: high-content imaging. The method, boiled down:
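Cell number comes from Hoechst 33342-labelled nuclei, imaged at 20x after 3.7% formaldehyde fixation. Dosing was 0.39–200 uM, ten concentrations in duplicate, 0.5% DMSO final, for 72 h. Bidirectional fit relative to DMSO baseline.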

A short description of assay [20]: ATG_BRE_CIS: Attagene CIS-FACTORIAL HepG2 Assay for human Bone Morphogenetic Protein (BMP) Response Element (BRE) (AID 2282933). To be noted: HepG2 BMP response element reporter, Attagene transcription factor profiling; actives raise or lower the signal. The method, boiled down: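 Read-out: reporter mRNA induction quantified by RT-PCR and capillary electrophoresis after 24 h chemical exposure of transfected HepG2 cells. Endogenous factor activity on the BMP response element; gain or loss fitted against DMSO baseline.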

CCAAT/enhancer-binding protein beta (Homo sapiens), sequence (P17676 whole entry, looked up): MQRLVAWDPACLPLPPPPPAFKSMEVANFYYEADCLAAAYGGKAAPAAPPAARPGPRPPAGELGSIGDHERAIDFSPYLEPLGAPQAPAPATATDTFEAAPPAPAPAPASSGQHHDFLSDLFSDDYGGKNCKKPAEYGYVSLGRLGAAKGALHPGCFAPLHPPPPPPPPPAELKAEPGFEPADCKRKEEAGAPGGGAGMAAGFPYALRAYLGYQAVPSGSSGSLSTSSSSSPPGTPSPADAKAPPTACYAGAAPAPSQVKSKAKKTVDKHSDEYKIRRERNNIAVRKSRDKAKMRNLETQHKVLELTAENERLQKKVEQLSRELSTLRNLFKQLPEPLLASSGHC
Retinoic acid receptor alpha (Homo sapiens), sequence (P10276 whole entry, looked up): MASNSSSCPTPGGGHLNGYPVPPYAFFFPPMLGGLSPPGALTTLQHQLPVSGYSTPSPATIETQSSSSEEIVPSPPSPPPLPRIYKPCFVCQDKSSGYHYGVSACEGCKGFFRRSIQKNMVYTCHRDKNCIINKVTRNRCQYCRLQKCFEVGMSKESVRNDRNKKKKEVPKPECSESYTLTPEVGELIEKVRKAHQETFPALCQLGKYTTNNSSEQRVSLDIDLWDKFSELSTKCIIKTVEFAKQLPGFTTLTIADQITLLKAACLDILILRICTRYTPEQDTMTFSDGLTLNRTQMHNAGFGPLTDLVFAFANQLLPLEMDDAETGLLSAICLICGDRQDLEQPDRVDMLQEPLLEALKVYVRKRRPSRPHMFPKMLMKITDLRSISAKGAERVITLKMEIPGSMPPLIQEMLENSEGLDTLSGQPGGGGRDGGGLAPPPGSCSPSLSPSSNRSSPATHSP

Consider `O=C(Nc1ccccc1)Nc1ccnc(Cl)c1`, for which the outcome in assay [1], in assay [3], in assay [5], in [6], in [7] and in assay [8] was inactive. In addition, the result in assay [9], in [13], in [14] and in assay [16] was inactive. Further, the AC50 was 3.46 µM (active) in [2]; 32.5 µM (active) in assay [4]; 22.5 µM (active) in assay [10]; 50 µM (active) in assay [11]; 26.5 µM (active) in assay [12]; 16.3 µM (active) in assay [15]. The AC50 in assay [17] is 88.1 µM (active).
With `COP(N)(=O)SC` (centres undefined), the call in [1], in assay [2], in assay [3], in [4], in assay [5] and in [7] was inactive. For the same molecule, the molecule was classed as inactive in assay [8], in assay [18], in assay [9], in [10], in [11] and in assay [12]. In addition, the call in assay [13], in [14], in assay [15], in [16] and in assay [17] was inactive.
As for `C=CC1(C)OC(=O)N(c2cc(Cl)cc(Cl)c2)C1=O` (centres undefined), the outcome in assay [19], in [1], in assay [2], in assay [4], in assay [5] and in assay [7] was inactive. For the same molecule, the molecule was called inactive in [8], in assay [9], in assay [10], in [11], in [12] and in [13]. Besides, the result in assay [14], in assay [15] and in assay [16] was inactive.
Regarding `CCCN(CCC)c1c([N+](=O)[O-])cc(S(N)(=O)=O)cc1[N+](=O)[O-]`, the AC50 in assay [1] is 128 µM (active) and 34.6 µM (active); in assay [5], 31.7 µM (active) and 35.9 µM (active); in assay [7], 116 µM (active); in assay [13], 4.79 µM (active) and 11.1 µM (active); in assay [17], 1.22 µM (active) and 1.19 µM (active). In addition, the outcome in assay [1], in assay [2], in assay [4], in assay [5], in [7] and in [9] was inactive. In addition, the call in assay [10], in [11], in [12], in assay [13], in assay [14] and in assay [15] was inactive. The outcome in assay [16] and in assay [17] was inactive.
Regarding `Cc1ccc(-c2c(Cl)nc(C#N)n2S(=O)(=O)N(C)C)cc1`, the AC50 in assay [1] was 104 µM (active); in assay [4] it was 65.3 µM (active); in assay [10], 7.83 µM (active); in [11], 7.57 µM (active); in [15], 9.12 µM (active); in [17], 11.9 µM (active). For the same molecule, the outcome in [2], in [3], in assay [5], in assay [6], in [7] and in [8] was inactive. Besides, the outcome in assay [9], in [12], in assay [13], in assay [14] and in assay [16] was inactive.
For the molecule `COc1nc(C)nc(NC(=O)NS(=O)(=O)c2ccccc2Cl)n1`, the outcome in assay [19], in assay [1], in [2], in assay [3], in [4] and in assay [5] was inactive. The outcome in assay [7], in [8], in assay [9], in [10], in assay [11] and in assay [12] was inactive. Moreover, the molecule was called inactive in assay [13], in [14], in assay [15], in assay [16] and in [17].
As to `COC(=O)C(C)Oc1ccc(Oc2ccc(Cl)cc2Cl)cc1` (centres undefined), the outcome in assay [19], in [1], in assay [2], in assay [4], in assay [5] and in assay [7] was inactive. Moreover, the call in assay [8], in assay [9], in [10], in assay [11], in assay [12] and in assay [13] was inactive. In addition, the result in assay [14], in [15], in assay [16], in [20] and in assay [17] was inactive.

These data come from PubChem BioAssay (EPA / NIEHS).
